This passage reports activation (% of full agonist control) and activation (% of partial agonist control) results from PubChem BioAssay AID504452 (The Scripps Research Institute Molecular Screening Center, 2011).

The target in the assay is Peroxisome proliferator-activated receptor gamma (Homo sapiens) (UniProt P37231). The assay can be described thus: PPARg partial agonist activation, primary screen, cell-based, luciferase reporter, luminescence (AID 504452).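 Note: Cos-1 cells carrying PPARgamma and a response element luciferase reporter.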 The conditions noted are these: at 5 µM, stronger effect = higher value; activation (% of full agonist control): measured here: relative to full agonist control. (In a reporter assay the amount or activity of a reporter protein is the signal.)
Peroxisome proliferator-activated receptor gamma (Homo sapiens), sequence (P37231 whole entry, looked up): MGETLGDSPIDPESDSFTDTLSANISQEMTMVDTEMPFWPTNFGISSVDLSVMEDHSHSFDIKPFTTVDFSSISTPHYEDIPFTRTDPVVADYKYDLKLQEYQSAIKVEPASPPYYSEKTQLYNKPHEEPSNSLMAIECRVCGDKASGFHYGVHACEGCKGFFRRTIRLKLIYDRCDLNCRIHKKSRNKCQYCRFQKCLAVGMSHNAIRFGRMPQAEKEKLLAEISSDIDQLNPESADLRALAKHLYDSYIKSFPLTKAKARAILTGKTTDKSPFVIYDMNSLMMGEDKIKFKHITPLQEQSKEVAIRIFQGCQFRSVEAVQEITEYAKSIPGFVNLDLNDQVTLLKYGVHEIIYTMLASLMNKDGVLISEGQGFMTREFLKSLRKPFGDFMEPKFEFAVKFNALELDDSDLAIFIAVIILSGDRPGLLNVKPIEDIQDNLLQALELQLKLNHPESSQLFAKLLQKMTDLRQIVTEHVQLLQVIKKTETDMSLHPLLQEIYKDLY

Molecules are shown by their SMILES. Calls of active or inactive are those of the source. Cut-off read from the data, not from the text of the source: active = activation above about 85%; inactive = the rest.

In the case of `COc1ccc(NC(=O)CC2C(=O)Nc3ccccc3N2CC(=O)N2CCCC2)cc1` (centres undefined), the activation (% of full agonist control) turned out to be 30.4% and the activation (% of partial agonist control) is 67.3% (inactive).

For `O=C(NC(Cc1ccccc1)C(=O)N1CCN(c2ccccc2O)CC1)c1ccccc1` (centres undefined), the activation (% of full agonist control) was 40.7% and the activation (% of partial agonist control) was 90.2% (active).

As for `O=C(CN1C(=O)/C(=C/c2ccccc2F)Sc2ccccc21)NCC1CCCO1` (centres undefined), the activation (% of full agonist control) was 35% and the activation (% of partial agonist control) is 77.5% (inactive).

For `Cc1cccc(Cn2cc3c(=O)n(Cc4cccc(F)c4)nc-3c3ccccc32)c1`, the activation (% of full agonist control) amounted to 38% and the activation (% of partial agonist control) is 84.2% (inactive).

In the case of `COc1ccc(C2CC(=O)N3CN(c4ccccc4F)CSC3=C2C#N)cc1OC` (centres undefined), the activation (% of full agonist control) was 29.2% and the activation (% of partial agonist control) is 64.7% (inactive).

Regarding `COC(=O)c1ccc(NC(=O)C(=O)c2cn(CC(=O)N3CCOCC3)c3ccccc23)cc1`, the activation (% of full agonist control) was 32.1% and the activation (% of partial agonist control) is 71.1% (inactive).

For the compound `COC(=O)c1sc(N2C(=O)C(O)=C(C(=O)c3ccc(C)o3)C2c2ccc(F)cc2)nc1C` (centres undefined), the activation (% of full agonist control) is 29.9% and the activation (% of partial agonist control) was 66.2% (inactive).

With `CC(=O)c1cccc(NC(=O)CSc2nc(=O)n(CCN3CCOCC3)c3c2CCCC3)c1`, the activation (% of full agonist control) worked out at 36.2% and the activation (% of partial agonist control) is 80.2% (inactive).

For `O=C(C1=C(O)C(=O)N(c2nc3ccc(Cl)cc3s2)C1c1ccco1)c1ccco1` (centres undefined), the activation (% of full agonist control) was determined as 42.1% and the activation (% of partial agonist control) is 93.2% (active).

Regarding `Cc1ccc(C(=O)NCc2cccc(C(F)(F)F)c2)cc1S(=O)(=O)N1CCCCC1`, the activation (% of full agonist control) was 25.6% and the activation (% of partial agonist control) was 56.7% (inactive).

Take `Cc1ccc2nc(N3C(=O)C(O)=C(C(=O)c4ccco4)C3c3cccc(O)c3)sc2c1` (centres undefined): the activation (% of full agonist control) was 46.7% and the activation (% of partial agonist control) is 103% (active).

Regarding `CCOC(=O)N1CCN(C(=O)c2ccc(S(=O)(=O)c3ccc(C)cc3)c(NC(C)=O)c2)CC1`, the activation (% of full agonist control) was 37.2% and the activation (% of partial agonist control) was 82.4% (inactive).

With `Cc1ccc(S(=O)(=O)Nc2ccccc2F)cc1C(=O)N1CCN(c2ccccc2O)CC1`, the activation (% of full agonist control) came out at 33% and the activation (% of partial agonist control) was 73% (inactive).

On to `O=C(NC(Cc1c[nH]c2ccccc12)C(=O)O)/C(=C/c1ccc(F)cc1)NC(=O)c1ccccc1` (centres undefined), for which the activation (% of full agonist control) stood at 32.2% and the activation (% of partial agonist control) was 71.2% (inactive).

As to `COc1ccccc1N1C(=O)C2C(c3ccccc3F)NN(C(=O)c3ccc(C)cc3)C2C1=O` (centres undefined), the activation (% of full agonist control) worked out at 26.8% and the activation (% of partial agonist control) is 59.4% (inactive).

Consider `COc1ccc(O)c(C(=O)c2cc(C#N)c(=O)n(CC3CCCO3)c2)c1` (centres undefined), for which the activation (% of full agonist control) was determined as 38.1% and the activation (% of partial agonist control) was 84.3% (inactive).

Turning to `CN(C(=O)CS(=O)(=O)c1cn(CC(=O)N2CCCC2)c2ccccc12)c1ccccc1`, the activation (% of full agonist control) is 24.5% and the activation (% of partial agonist control) is 54.2% (inactive).

As for `O=C(Nc1c(C(=O)Nc2ccc3c(c2)OCCO3)cnn1-c1ccccc1Cl)c1ccco1`, the activation (% of full agonist control) amounted to 47.5% and the activation (% of partial agonist control) was 105% (active).

On to `Cc1cccn2c(=O)c(/C=C(\C#N)C(=O)NC3CCS(=O)(=O)C3)c(Oc3ccc(F)cc3)nc12` (centres undefined), for which the activation (% of full agonist control) worked out at 34.6% and the activation (% of partial agonist control) is 76.7% (inactive).

Turning to `COC(=O)C1=CN(Cc2ccc(C)cc2)C=C(C(=O)OC)C1c1ccc(F)c(F)c1`, the activation (% of full agonist control) worked out at 36.2% and the activation (% of partial agonist control) is 80.2% (inactive).

For the compound `N#C/C(=C\c1ccc(OCCN2CCOCC2)cc1)C(=O)Nc1ccc(S(N)(=O)=O)cc1`, the activation (% of full agonist control) came to 36.8% and the activation (% of partial agonist control) was 81.4% (inactive).

For `O=c1c([N+](=O)[O-])c(NCCN2CCCCCC2)c2ccccc2n1-c1ccccc1`, the activation (% of full agonist control) is 15.8% and the activation (% of partial agonist control) is 34.9% (inactive).

With `O=c1c(S(=O)(=O)c2ccc(Cl)cc2)cn(Cc2ccccc2)c2ccc(F)cc12`, the activation (% of full agonist control) worked out at 38% and the activation (% of partial agonist control) was 84.1% (inactive).

`O=C(NC(Cc1ccccc1)C(=O)O)/C(=C/c1ccc([N+](=O)[O-])cc1)NC(=O)c1ccco1` (centres undefined): the activation (% of full agonist control) was determined as 35.3% and the activation (% of partial agonist control) was 78.1% (inactive).

On to `O=C(NCCc1c[nH]c2ccccc12)N[C@@H](Cc1ccccc1)C(=O)O`, for which the activation (% of full agonist control) was found to be 33.3% and the activation (% of partial agonist control) is 73.7% (inactive).

Regarding `O=C(Cn1c(=O)c(=O)n(Cc2ccccc2)c2ccc(Cl)cc21)Nc1cccc(F)c1`, the activation (% of full agonist control) came to 25.4% and the activation (% of partial agonist control) is 56.2% (inactive).

For the compound `Cc1cc(C(=O)CN2C(=O)C(=O)N(Cc3ccccc3)C2=O)c(C)n1Cc1ccc(F)cc1`, the activation (% of full agonist control) turned out to be 38% and the activation (% of partial agonist control) is 84.1% (inactive).

Turning to `COc1cccc(C2/C(=C(/O)c3ccccc3)C(=O)C(=O)N2Cc2ccco2)c1` (centres undefined), the activation (% of full agonist control) was 35.3% and the activation (% of partial agonist control) is 78.2% (inactive).

For the compound `O=C(NCC(c1ccco1)N1CCc2ccccc2C1)c1cccc(F)c1` (centres undefined), the activation (% of full agonist control) was 33.4% and the activation (% of partial agonist control) is 74% (inactive).

For the compound `COc1ccccc1N1C(=O)C2C(C(=O)c3ccccc3)=NN(c3ccc(C)cc3)C2C1=O` (centres undefined), the activation (% of full agonist control) was found to be 47.8% and the activation (% of partial agonist control) was 106% (active).

For the compound `COC(=O)C1=CN(Cc2ccccc2)C=C(C(=O)OC)C1c1ccc(OC)c(OC)c1`, the activation (% of full agonist control) turned out to be 25.9% and the activation (% of partial agonist control) was 57.3% (inactive).

`CC(C)C[C@H](NC(=O)N1CC(=O)Nc2ccccc21)C(=O)N[C@@H](Cc1c[nH]c2ccccc12)C(=O)O`: the activation (% of full agonist control) turned out to be 31.3% and the activation (% of partial agonist control) is 69.4% (inactive).
